Measurements reported in PubChem BioAssay (EPA / NIEHS).
Results filed as inconclusive are left out. Calls of active or inactive are those of the source. Rule for the calls: active = hit-call score of the fitted dose curve at least 0.9, where 1 is the maximum; inconclusive = response in the unintended direction; inactive = score below 0.9.

Biological target: Nuclear receptor subfamily 1 group I member 2 (Homo sapiens) (UniProt O75469)
Test: ATG_PXR_TRANS: Attagene TRANS-FACTORIAL HepG2 Assay for human Pregnane X Receptor (PXR) (AID 2283008)
How it was run: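 Transactivation by exogenous PXR–GAL4 fusion measured as reporter transcript induction after 24 h compound treatment of transfected human HepG2 cells. Read-out via RT-PCR and capillary electrophoresis of labelled fragments, fitted upward relative to DMSO.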

Sequence of Nuclear receptor subfamily 1 group I member 2 (Homo sapiens) (O75469 whole entry, looked up): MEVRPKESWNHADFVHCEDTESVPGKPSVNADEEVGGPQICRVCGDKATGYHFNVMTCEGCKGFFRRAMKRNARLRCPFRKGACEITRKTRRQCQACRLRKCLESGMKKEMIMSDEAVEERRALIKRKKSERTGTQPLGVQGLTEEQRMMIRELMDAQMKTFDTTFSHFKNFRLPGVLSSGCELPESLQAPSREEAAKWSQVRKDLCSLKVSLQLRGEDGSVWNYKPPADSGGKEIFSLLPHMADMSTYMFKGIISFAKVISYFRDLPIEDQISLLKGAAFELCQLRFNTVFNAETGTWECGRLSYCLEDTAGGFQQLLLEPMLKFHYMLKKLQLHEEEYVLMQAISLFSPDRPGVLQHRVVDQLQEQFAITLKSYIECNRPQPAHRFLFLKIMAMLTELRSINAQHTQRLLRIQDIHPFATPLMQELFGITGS

| Compound | AC50 | outcome |
| --- | --- | --- |
| CC1=Nc2ccc3ccccc3c2C1(C)C | 2650 nM (active) |  |
| O=C(O)CCCCCCCCCC(=O)O |  | inactive |
| CC(C)(c1cc(Br)c(OCCO)c(Br)c1)c1cc(Br)c(OCCO)c(Br)c1 | 1710 nM (active) |  |
| CCOc1ccc(N)c([N+](=O)[O-])c1 |  | inactive |
| CCCCC(CC)COC(=O)c1ccccc1O (centres undefined) |  | inactive |
| COC(=O)c1ccc2cc(C(=O)OC)ccc2c1 |  | inactive |
| FC(F)(F)C(=NOCC1OCCO1)c1ccc(Cl)cc1 |  | inactive |
| CCCCCCCCCCCCCCCC(=O)OCC |  | inactive |
| CC(C)c1ccc(C#N)cc1 |  | inactive |
| Cc1ccc2oc(=O)ccc2c1 |  | inactive |
| CCN(CC)c1ccc(C(=O)c2ccccc2C(=O)O)c(O)c1 | 611 nM (active) |  |
| COc1ccc([C@@H]2CC(=O)c3c(O)cc(O[C@@H]4O[C@H](CO[C@@H]5O[C@@H](C)[C@H](O)[C@@H](O)[C@H]5O)[C@@H](O)[C@H](O)[C@H]4O)cc3O2)cc1OC |  | inactive |
| C=C[Si](OC(C)=O)(OC(C)=O)OC(C)=O | 4820 nM (active) |  |
| Clc1nc2ccccc2s1 |  | inactive |
| Nc1ccc(Cl)cc1Cl |  | inactive |
| C#CC1(O)CC[C@H]2[C@@H]3CCC4=CCCC[C@@H]4[C@H]3CC[C@@]21C (some centres undefined) | 2140 nM (active) |  |
| C1=CCCC1 |  | inactive |
| Cc1cccc(OCCOc2cccc(C)c2)c1 |  | inactive |
| CCc1ccc2c(c1)C(=O)c1ccccc1C2=O | 4340 nM (active) |  |
| CCO[Si](C)(OCC)OCC |  | inactive |
| C=C(C)C(=O)OCCO |  | inactive |
| CC1=NN(c2cc(S(=O)(=O)O)ccc2Cl)C(=O)C1N=Nc1ccccc1 (centres undefined) |  | inactive |
| Cc1cc(C)c(C(=O)O)c(C)c1 |  | inactive |
| C=CC=CC=CCCCCC | 6770 nM (active) |  |
